High-throughput results deposited in PubChem by Broad Institute.
The list is a sample of the results.
aSyn 5UTR act: Activators working through SNCA 5'UTR binding (MLPCN); alpha-synuclein 5'UTR reporter, activators screen; activity score, % (tested at 7.5 µM), hits read low; 300,000 compounds, 7.1% hits; AID 1814; in the data active means activity score below about -60%
Of the large screens only hits and unclear results are named; the others gave an inactive call.

COc1ccccc1C(=O)Nc1nnc(SCC(=O)NCC2CCCO2)s1 (stereo not drawn)	aSyn 5UTR act -102
Cc1ccc(-c2cc(C(=O)NCc3ccco3)c3ccccc3n2)s1	aSyn 5UTR act -65.2
CCOc1ccc(C(=O)Nc2nnn(CC)n2)cc1	aSyn 5UTR act -86.0
O=C(Nc1ccc(Cl)cc1)Nc1ccc2c(c1)OCO2	aSyn 5UTR act -134
COc1ccc(C(=O)c2ccc(CC#N)s2)cc1	aSyn 5UTR act -150
Cc1csc(Nc2nc(N)c(C(=O)Nc3ccccc3)o2)n1	aSyn 5UTR act -131
COC(=O)c1ccc(NC(=O)c2cccc(OC)c2)cc1	aSyn 5UTR act -255.5
Cc1nc(-c2noc(-c3ccccc3Cl)n2)c(C(F)(F)F)o1	aSyn 5UTR act -142.4
O=C(COc1ccccc1)Nc1nc2c(s1)CCCC2	aSyn 5UTR act -87.8
CN(C)c1ccc(NC(=O)C2C3C=CC(C3)C2C(=O)O)cc1 (stereo not drawn)	aSyn 5UTR act -73.5
Cc1cccc(C(=O)NC(=O)Nc2c(C)cc(C)nc2C)c1	aSyn 5UTR act -147
O=C(O)c1ccc(NNC(=S)Nc2cc(C(F)(F)F)ccc2Cl)cc1	aSyn 5UTR act -141
CN(C)Cc1c(O)ccc2cc(-c3nc4ccccc4n3C)c(=O)oc12	aSyn 5UTR act -70
O=C(Nc1cccc(F)c1)c1ccc2ncsc2c1	aSyn 5UTR act -204
CC(C)CN1C(=O)c2ccc(NC(=O)c3ccco3)cc2C1=O	aSyn 5UTR act -83.7
Cc1ccc(C(=O)CC(=O)c2ccc(C)cc2O)cc1	aSyn 5UTR act -95
CC(=O)c1sc(NC(=O)c2ccc(Cl)cc2)nc1C	aSyn 5UTR act -108
Cc1ccc2c(Cl)c(C(=O)Nc3ccc4c(c3)OCO4)sc2c1	aSyn 5UTR act -148
COc1cccc(C(=O)Nc2ccc3c(c2)C(=O)c2ccccc2C3=O)c1	aSyn 5UTR act -163.7
Cc1cccc(N=Nc2c(O)[nH]c3ccc(Br)cc23)c1	aSyn 5UTR act -72.4
CCc1ccc(NC(=O)c2ccccc2SC)cc1	aSyn 5UTR act -177
c1ccc2c(c1)nnn2-c1ncnc2sccc12	aSyn 5UTR act -147.1
Cc1ccc(-c2csc(NC(=O)N3CCOCC3)n2)cc1	aSyn 5UTR act -103
COc1ccc(-c2nc(-c3cccc(C)c3)nc(N3CCN(C)CC3)c2C#N)cc1	none
COc1ccccc1/C=C/C(=O)N1CCC(c2ccccc2)C1 (stereo not drawn)	aSyn 5UTR act -176.5
CCCn1nnc(NC(=O)c2cccc(Cl)c2)n1	aSyn 5UTR act -64.4
Cc1nc(NCc2ccccc2)sc1C(=O)Nc1ccccc1	aSyn 5UTR act -147.5
CCn1c(O)c(C=NC2CCCC(C)C2C)sc1=S (stereo not drawn)	aSyn 5UTR act -133
O=C(Cc1ccc(Cl)cc1)Nc1ncc([N+](=O)[O-])s1	aSyn 5UTR act -131
CCOC(=O)c1sc(NC(=O)c2cccs2)cc1C	aSyn 5UTR act -88
N/C(=N\OC(=O)c1cccs1)c1cccnc1	aSyn 5UTR act -91.9
c1ccc(CSc2ccc(-c3cccs3)nn2)cc1	aSyn 5UTR act -108
O=C(c1ccc(Cl)cc1)C(CN1CCCCC1)c1ccccc1 (stereo not drawn)	aSyn 5UTR act -106
Cc1cc(N/N=C/c2c(O)ccc3ccccc23)nc(-c2ccccc2O)n1	none
COc1ccccc1-c1cc(C(=O)NC2CCCC2)no1	aSyn 5UTR act -98
Cc1ccccc1/C(N)=N/OC(=O)c1cccs1	aSyn 5UTR act -119.6
Cc1ccc(S(=O)(=O)C2(C(=O)Nc3ccc(C(C)C)cc3)CC2)cc1	aSyn 5UTR act -77
O=C(NNc1nc2ccccc2s1)Nc1ccc(F)cc1	aSyn 5UTR act -157
CN(C)c1ccc(/C=C/C(=O)c2ccccc2)cc1[N+](=O)[O-]	aSyn 5UTR act -195
O=C(Nc1ccc(Br)cc1)N1CCCCCC1	aSyn 5UTR act -144
O=C(N/N=C\c1ccc2c(c1)OCO2)c1ccco1	aSyn 5UTR act -102.5
Cc1ccc2c(CNCc3ccccc3)cc(=O)oc2c1	aSyn 5UTR act -64.8
Clc1ccc(-c2cn3nc4c(nc3n2)CCCC4)cc1	none
Cc1ccnc(NC(=O)c2cccc3ccccc23)c1	aSyn 5UTR act -63
CCC(C)n1ncn(-c2ccc(N3CCN(c4ccc(O)cc4)CC3)cc2)c1=O (stereo not drawn)	none
COc1cccc(/C=N/N=C(\N)c2nonc2N)c1O	aSyn 5UTR act -105
Cc1cc(C(=O)CSc2n[nH]c(N)n2)c(C)n1-c1ccccc1	aSyn 5UTR act -111
Cc1cc(N2CCOCC2)nc2ccc(NC(=O)CCC(=O)N3CCCC(C)C3)cc12 (stereo not drawn)	aSyn 5UTR act -87
CCOc1ccccc1C(=O)Nc1ccsc1C(=O)OC	none
Cc1ccc2sc(-c3ccc(NC(=O)/C=C\C(=O)O)cc3)nc2c1	aSyn 5UTR act -96
Cc1cnc(C(=O)Nc2ccc3c(c2)CCC3)cn1	aSyn 5UTR act -136
COc1ccc2c(c1)[nH]c1c(=O)n(Cc3ccco3)cnc12	aSyn 5UTR act -65.4
Clc1ccc(-c2cn3cccnc3n2)cc1	aSyn 5UTR act -132
Cc1cc(/C=C2/C(=O)N(C)C(=S)N2C)ccc1N1CCCC1	aSyn 5UTR act -212.4
CC(C)S(=O)(=O)c1csc(C(=O)Nc2ccc(F)cc2)c1N	aSyn 5UTR act -100
Cc1cccc(NC(=O)/C(C#N)=C/c2ccccc2O)n1	aSyn 5UTR act -140
O=c1c2ccccc2nnn1CSc1nc2ccccc2[nH]1	aSyn 5UTR act -173
Cc1ccc2c(c1)c(C)c(C)n2CC(O)Cn1nnc2ccccc21 (stereo not drawn)	aSyn 5UTR act -70
O=c1cc(COc2ccc(Cl)c(Cl)c2)nc2sccn12	aSyn 5UTR act -83
Cc1ccc(/C=N/Nc2ccc(F)cc2F)s1	aSyn 5UTR act -180
COc1cc(CCC(C)=O)ccc1OC(=O)c1c(F)cccc1Cl	aSyn 5UTR act -185.1
COC(=O)c1ccccc1N/C=C/C(=O)c1ccc(Br)cc1	aSyn 5UTR act -132.4
O=C1CCCC2=C1C(c1ccco1)Nc1ccc(C(=O)c3ccccc3)cc1N2 (stereo not drawn)	aSyn 5UTR act -81.1
c1ccc(CSc2n[nH]c(-c3ccco3)n2)cc1	aSyn 5UTR act -63.7
CCCOc1ccc(CNC(=O)Cc2cccs2)cc1	aSyn 5UTR act -97.6
Cc1ccc2c(c1)c1nc3ccccc3nc1n2C	aSyn 5UTR act -90
Cc1cccc(N=Nc2c(C)[nH]n(C(N)=S)c2=O)c1C	aSyn 5UTR act -199.4
Cc1cccc(C(=O)Nc2sc(-c3ccccc3)cc2C(=O)O)c1	aSyn 5UTR act -180
c1ccc(CSc2ccc(-c3ccc4c(c3)OCO4)nn2)cc1	aSyn 5UTR act -150
C/C(=C\C(=O)c1ccccc1)Nc1ccc(N2CCOCC2)cc1	aSyn 5UTR act -63
CCCCOc1ccc(-c2ncc(C(=O)O)c(C)n2)cc1	aSyn 5UTR act -123.0
Nc1cc(=O)[nH]c(SCCSc2ccccc2F)n1	none
CC(=O)c1cnc(Nc2cccc(C)c2)s1	aSyn 5UTR act -137
Cc1ccc(C(=O)NCc2ccc3c(c2)CCO3)cc1C	aSyn 5UTR act -96
CCc1ccccc1NC(=O)c1ccc(-n2c(C)ccc2C)cc1	aSyn 5UTR act -98
COc1cccc(/C=N/NC(=O)C(=O)Nc2ccccc2OC(F)(F)C(F)F)c1O	none
COc1ccc(-c2cn3cccnc3n2)cc1Br	aSyn 5UTR act -66.1
O=C(Nc1ccc(F)cc1)Nc1ccc2c(c1)OCO2	aSyn 5UTR act -109
COc1ccc(/C=N/NC(=O)c2sccc2C)c2ccccc12	aSyn 5UTR act -110
COc1ccc(-c2nc(-c3ccc(Br)o3)no2)cc1OC	aSyn 5UTR act -211
CCNC(=O)COC(=O)c1[nH]c(C)c(C(=O)OC)c1C	aSyn 5UTR act -85.4
O=C1c2ccccc2C(=O)C1c1nccc2ccccc12	none
